# PMP22 txn prim = modulates PMP22 transcription in S16 Schwann cells; S16 Pmp22-F2sN Schwann cells, FLuc/NLuc coincidence luminescence, 24 h; Potency, µM (highest dose often 57.5 µM), usual class: inhibitors; 43,000 compounds, 2% hits; AID 1508649; active = clear falling dose curves in both reporters; inconclusive = both reporters move, but less clearly or upward; inactive = either reporter flat; the % is the NLuc reporter signal
#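 qHTS, 1536-well. Cells seeded, compounds added by pin tool, 24 h 37C. Nano-Glo reagent 1 (lysis/FLuc), 10 min RT, read; Stop&Glo, 10 min RT, read NLuc.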
# pS6 MEF inh = mTORC1 pathway inhibition measured by phospho-rpS6; Tsc2-/- p53-/- MEF, phospho-rpS6 immunofluorescence/PI, 24 h; Potency, µM (highest dose often 38.3 µM), most hits filed as inhibitors; AID 493208; 44,000 compounds, 0.78% hits; also: nearly all actives have a fitted effect of over 50% in size
#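 Plate MEFs (Tsc2-/-, p53-/-, empty vector) in DMEM/10% FBS; after 24 h add compound, incubate 24 h at 37 degree Celsius; fix in PFA/TX-100, block, stain phospho-rpS6 and 10 uM PI; scan at 488 nm; report % positive cells.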
# OvCa metastasis = inhibitors of ovarian cancer cell adhesion and invasion in omental model; SKOV3ip1-GFP adhesion/invasion on 3D omental model, fluorescence; Potency, µM (titrated, usually from 45.8 µM), hits mostly inhibitors; 46,000 compounds, 0.1% hits; also: nearly all actives have a fitted effect of over 65% in size
#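 Primary human omental fibroblast/mesothelial 3D culture pre-formed 48 h. SKOV3ip1-GFP cells added with compounds (0.36-46 umol/L), incubated 2 h RT/16 h 37 C, fixed; GFP cells quantified at 488/509 nm.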
# p53null 39C tox = kills p53 null cells at the nonpermissive temperature; Potency, µM (titrated, usually from 46.1 µM), hits mostly cytotoxic; H1299 p53-null (neo) cells, 39C, ATPlite viability, 24 h; 55,000 compounds, 0.97% hits; AID 904; also: nearly all actives have a fitted effect of over 50% in size
#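 Luminescent ATP signal reported cell survival after H1299 lines (neo, p53 null; or p53 A138V) received up to 46 uM compound and 24 hr incubation at 39C.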
# p53null 32C kill = selectivity test: cytotoxicity in p53 null cells, permissive temperature. Potency, µM (titrated, usually from 46.1 µM), usual class: cytotoxic. 55,000 compounds, 0.62% hits. H1299-neo p53 null cells, ATP luminescence, 24 h, 32C; also: nearly all actives have a fitted effect of over 55% in size
#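 Luminescent ATP readout gave cell viability of p53-null H1299-neo cells after a 24 h compound exposure at the permissive 32C. Titrations ran up to 46 uM, and AC50s were fitted with the standard Hill equation.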
# S16 F2sN tox = cytotoxicity in S16 Pmp22-F2sN Schwann cells; S16 Pmp22-F2sN Schwann cells (luciferase reporters placed in the Pmp22 gene) viability, CellTiter-Glo, 24 h; Potency, µM (highest dose often 57.5 µM), actives largely listed as cytotoxic; 43,000 compounds, 0.48% hits; also: nearly all actives have a fitted effect of over 65% in size
#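 CellTiter-Glo counter-screen, qHTS, 1536-well. Cells: S16(c9) Pmp22-F2sN, 500-1,000/well in DMEM + 10% FBS. Cpd 23 nL pin transfer, 24 h, 37C/5% CO2. Read: luminescence, CCD imager.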
# NLuc sat counter = counter-screen for PMP22 expression modulators: NanoLuc inhibition, saturating substrate; shares compounds with PMP22 txn prim; Secreted NLuc enzyme (filtered S16 cell medium), Nano-Glo luminescence; Potency, µM (highest dose often 57.5 µM), hits mostly inhibitors; 690 compounds, 4% hits; AID 1508638
# NLuc Km ctr = counter-screen for PMP22 expression modulators: NanoLuc inhibition at Km; 690 compounds, 5% hits; Potency, µM (titrated, usually from 57.5 µM), most hits filed as inhibitors; shares compounds with PMP22 txn prim; secreted NLuc enzyme, coelenterazine luminescence, Km conditions
# FLuc ctr PMP22 = counter-screen for PMP22 expression modulators: firefly luciferase inhibition. shares compounds with PMP22 txn prim. purified P. pyralis FLuc, luminescence, 10 min. Potency, µM (series often up to 57.5 µM), hits mostly inhibitors. 690 tested, under 10 active
# Target sequence (P08659 whole entry, looked up): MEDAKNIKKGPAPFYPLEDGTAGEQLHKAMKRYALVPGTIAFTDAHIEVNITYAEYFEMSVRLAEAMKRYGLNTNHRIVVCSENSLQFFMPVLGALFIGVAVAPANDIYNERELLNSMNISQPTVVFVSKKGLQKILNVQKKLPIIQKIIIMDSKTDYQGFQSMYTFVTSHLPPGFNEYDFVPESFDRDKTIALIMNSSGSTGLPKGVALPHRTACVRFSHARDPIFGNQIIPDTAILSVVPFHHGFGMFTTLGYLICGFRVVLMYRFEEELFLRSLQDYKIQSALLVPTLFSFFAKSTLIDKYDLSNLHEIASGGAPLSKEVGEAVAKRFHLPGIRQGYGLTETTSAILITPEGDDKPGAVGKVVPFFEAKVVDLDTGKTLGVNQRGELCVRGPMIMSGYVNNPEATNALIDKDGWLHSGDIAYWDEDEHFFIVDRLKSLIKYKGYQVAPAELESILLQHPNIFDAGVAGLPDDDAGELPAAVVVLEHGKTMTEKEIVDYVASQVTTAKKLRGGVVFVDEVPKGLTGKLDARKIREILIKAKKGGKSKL
# S16 viab conf = S16 Schwann cell cytotoxicity, confirmatory. shares compounds with PMP22 txn prim. S16 Schwann cells viability, CellTiter-Glo ATP luminescence, 24 h. Potency, µM (series often up to 57.5 µM), most hits filed as cytotoxic. 690 compounds, 7% hits
# PMP22 txn cnf = confirmation of modulators of PMP22 gene transcription in S16 cells | Potency, µM (highest dose often 57.5 µM), most hits filed as inhibitors | AID 1508646 | 690 compounds, 22% hits | S16 Schwann cells Pmp22-F2sN, dual luciferase, 24 h | shares compounds with PMP22 txn prim; active = clear falling dose curves in both reporters; inconclusive = both reporters move, but less clearly or upward; inactive = either reporter flat; the % is the FLuc reporter signal
# PMP22 prot conf = confirmation of modulators of rat PMP22 protein expression | shares compounds with PMP22 txn prim | S16 Schwann cells Pmp22-HiBiT, luminescence, 48 h | Potency, µM (titrated, usually from 27.9 µM), usual class: inhibitors | 95 tested, under 10 active | AID 1508647
# Target sequence (P25094 whole entry, looked up): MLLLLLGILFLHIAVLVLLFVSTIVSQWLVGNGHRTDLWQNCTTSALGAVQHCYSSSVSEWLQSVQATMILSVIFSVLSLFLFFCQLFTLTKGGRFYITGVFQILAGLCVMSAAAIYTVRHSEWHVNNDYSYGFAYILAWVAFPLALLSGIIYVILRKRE
# Hits are given with their value; . = inactive; ? = inconclusive; / = not tested or not shown. Only some compounds are listed: those with a hit (about 3% of all), similar ones and a draw of the others. Unless noted, calls follow the shape of the dose curve; as a rule, active = well fitted curve in the direction sought with a large enough effect; inconclusive = small, poorly fitted or top-dose-only effect, or another doubt; inactive = no such curve, though single readings can be large; an effect the other way counts as inactive or inconclusive.
SMILES,PMP22 txn prim,pS6 MEF inh,OvCa metastasis,p53null 39C tox,p53null 32C kill,S16 F2sN tox,NLuc sat counter,NLuc Km ctr,FLuc ctr PMP22,S16 viab conf,PMP22 txn cnf,others
CC1(C)C(=O)N(CC(=O)Nc2ccc(Br)cc2F)c2ccccc21,.,.,.,.,.,.,/,/,/,/,/,
NS(=O)(=O)OC[C@@H]1C[C@@H](n2ccc3c(N[C@H]4CCc5ccccc54)ncnc32)C[C@H]1O,/,/,.,/,/,/,/,/,/,/,/,
CCOc1ccc(OCC)c(NC(=O)c2nnn(CC(=O)Nc3cc(Cl)ccc3OC)c2N)c1,11µM,.,?,.,.,.,.,.,.,?,14µM,
CCOc1ccc(C(=O)N2CCc3cc(OC)c(OC)cc3C2COc2ccc3c(C)cc(=O)oc3c2)cc1OCC (stereo unspecified),13.4µM,.,.,.,.,.,.,.,.,.,.,
Cc1c(/C=C(\C#N)C(=O)Nc2cccc(Cl)c2)c2ccccc2n1Cc1ccccc1Cl,?,.,.,.,.,.,.,.,.,.,.,
COc1ccc(F)cc1S(=O)(=O)Nc1cccc(-c2ccc(N3CCC(C)CC3)nn2)c1,/,.,.,?,?,/,/,/,/,/,/,
Fc1ccc(-n2ncc3c(N4CCC(Cc5ccccc5)CC4)ncnc32)cc1,.,.,.,.,.,.,/,/,/,/,/,
CCN(CC)CCCNC(=O)CSc1c2c(nc3cc(Cl)ccc13)CCCC2,6.69µM,?,?,12.6µM,.,?,.,.,.,?,10.4µM,PMP22 prot conf=.
CC(=O)c1ccc(S(=O)(=O)Nc2ccc(-c3ccc(N4CCCCCC4)nn3)cc2)cc1,/,.,.,?,.,/,/,/,/,/,/,
O=C(Nc1ccc(OC(F)(F)F)cc1)c1sccc1NCc1ccnc2ccccc12,/,/,.,/,/,/,/,/,/,/,/,
COc1ccccc1CCNC(=O)C1CCN(c2nc3ccccc3nc2C(F)(F)F)CC1,.,.,.,.,.,?,/,/,/,/,/,
COC(=O)c1cc(NC(=O)Cn2ncc3c([nH]c4ccccc43)c2=O)cc(C(=O)OC)c1,.,.,.,.,.,.,/,/,/,/,/,
CCCSc1ncc(Cl)c(C(=O)Nc2sc3c(c2C(=O)NCC)CCCC3)n1,5.1µM,.,.,.,.,.,.,.,.,.,?,
CCOc1ccc(Nc2nc(-c3c(C)nc4ccccn34)cs2)cc1,/,/,.,/,/,/,/,/,/,/,/,
COC(=O)CN1C(=O)C(O)(CC(=O)c2ccc(F)cc2)c2ccccc21 (stereo unspecified),.,?,.,.,.,?,/,/,/,/,/,
COCCCNC(=O)c1ccc(Cn2c(=O)c3ccccc3n(Cc3ccc(Cl)cc3)c2=O)cc1,11.3µM,.,.,.,.,?,?,?,.,.,.,
Clc1cccc(-n2ncc3c(N4CCCCCC4)ncnc32)c1,.,.,.,.,?,.,/,/,/,/,/,
COc1ccccc1Nc1c2c(nc3ccc(NC(=O)/C=C/c4cccc(OC)c4OC)cc13)CCCC2,10.6µM,4.14µM,.,?,.,25.1µM,.,.,.,?,7.74µM,PMP22 prot conf=.
Cc1ccc(-c2cc(C(=O)NC(C)c3ccccc3)c3ccccc3n2)cc1C (stereo unspecified),.,.,.,.,.,.,/,/,/,/,/,
COc1cccc(NC(=O)CSc2nnc3[nH]c(=O)cc(-c4ccccc4)n23)c1,.,.,.,?,?,.,/,/,/,/,/,
CCCN1CCN(CCCNC(=O)c2cc3c(Cl)nc4ccccc4c3s2)CC1,13.4µM,.,.,.,.,.,.,.,.,?,.,
O=S(=O)(Nc1ccc2oc3c(c2c1)CCCC3)c1cc(Cl)ccc1Cl,.,.,.,.,.,.,/,/,/,/,/,
N#Cc1c(NC(=O)c2cccc3ccccc23)sc2c1CCCC2,/,/,.,/,/,/,/,/,/,/,/,
O=C(NCC1CN(c2ccc(N3CCOCC3=O)cc2)C(=O)O1)c1ccc(Cl)s1 (stereo unspecified),/,/,.,/,/,/,/,/,/,/,/,
CCN1CCN(c2cc(C)c3cc(NC(=O)/C=C/c4cccc(Cl)c4)ccc3n2)CC1,?,?,?,16µM,?,?,/,/,/,/,/,
SMILES,PMP22 txn prim,pS6 MEF inh,OvCa metastasis,p53null 39C tox,p53null 32C kill,S16 F2sN tox,NLuc sat counter,NLuc Km ctr,FLuc ctr PMP22,S16 viab conf,PMP22 txn cnf,others
Cc1ccc(NC(=O)CSc2nc3n[nH]c(C)c3c(=N)n2-c2cccc(C)c2)cc1,?,.,.,.,.,.,/,/,/,/,/,
CC(=O)NC(CS)C(=O)O (stereo unspecified),/,/,.,/,/,/,/,/,/,/,/,
Cc1c(Cl)cccc1Nc1nn2c(=O)c3ccc(C(=O)NCCC4=CCCCC4)cc3nc2s1,?,.,.,.,.,.,/,/,/,/,/,
COc1cc2c(cc1OC)CN(CCc1ccc(NC(=O)c3cccc4c(=O)c5cccc(OC)c5[nH]c34)cc1)CC2,/,/,.,/,/,/,/,/,/,/,/,
COc1ccccc1Nc1c2c(nc3ccc(NC(=O)c4cccc(F)c4)cc13)CCCC2,10µM,?,?,10µM,?,?,.,.,.,13.7µM,11.5µM,
Cc1cc(N2CCCCC2)nc2ccc(NC(=O)/C=C/c3ccccc3Cl)cc12,?,.,.,.,.,?,/,/,/,/,/,
Cc1ccc(/C=C/c2onc(C)c2S(=O)(=O)N2CCC(C(=O)NCC(C)c3ccccc3)CC2)cc1 (stereo unspecified),13µM,.,.,.,.,.,.,.,.,.,?,
COc1ccc(Cl)cc1NC(=O)CCCS(=O)(=O)c1nc(-c2ccc(OC)c(OC)c2)cc(C(F)(F)F)n1,5µM,13µM,?,?,?,?,.,.,.,?,9.3µM,PMP22 prot conf=.
